# Assay outcomes deposited in PubChem by The Scripps Research Institute Molecular Screening Center.
# GPR151 ag: activates the human receptor GPR151. hit rate 1% among 650,000. activation, % at 11.2 µM. Q8TDV0. PathHunter beta-arrestin GPR151 cells, luminescence; in the data active = activation above about 4.9%;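 note: 0% = median of compound wells and 100% = cells with positive control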
# FBW7 activator: human FBW7 E3 ligase activation, primary screen; AlphaScreen FBW7–phospho-cyclin E peptide binding, activator screen; normalized activity (activation), % at 26.1 µM; AID 1259310; Q969H0; hit rate 0.13% among 650,000; in the data active = normalized activity above about 1.9%;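 note: purified mutant Fbw7 with reduced substrate affinity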
# MITF inh: human MITF inhibition, primary screen. O75030. AlphaScreen MITF homodimerization, bead proximity signal. inhibition, % at 2.6 µM. hit rate 0.91% among 650,000. AID 1259374; in the data active = inhibition above about 50%;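 note: 0% = vehicle wells with protein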
# Target sequence (O75030 whole entry, looked up): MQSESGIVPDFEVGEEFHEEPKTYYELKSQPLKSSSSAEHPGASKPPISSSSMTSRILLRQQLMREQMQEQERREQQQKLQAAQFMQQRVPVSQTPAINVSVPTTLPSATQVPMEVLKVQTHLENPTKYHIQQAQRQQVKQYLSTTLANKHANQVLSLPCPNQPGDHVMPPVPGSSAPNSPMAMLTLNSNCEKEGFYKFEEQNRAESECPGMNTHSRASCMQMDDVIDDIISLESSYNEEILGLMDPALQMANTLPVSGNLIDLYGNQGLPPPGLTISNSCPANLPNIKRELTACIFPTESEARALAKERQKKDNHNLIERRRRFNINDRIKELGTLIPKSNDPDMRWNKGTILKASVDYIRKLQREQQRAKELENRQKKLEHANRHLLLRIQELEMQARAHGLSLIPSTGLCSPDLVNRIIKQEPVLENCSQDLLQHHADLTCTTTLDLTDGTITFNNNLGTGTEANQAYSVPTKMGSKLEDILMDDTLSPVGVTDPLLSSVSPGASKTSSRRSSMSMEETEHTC
# TEAD-YAP inh: TEAD-YAP interaction inhibition; AID 1259422; HEK-TIYL cells, TEAD-Gal4/YAP UAS-luciferase luminescence; hit rate 1.4% among 640,000; inhibition, % at 9.12 µM; in the data active = inhibition above about 32%;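 note: 0% = median of test compound wells and 100% = reference inhibitor wells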
# * hit, by the source's call. In the library only some 3.5% were active in any assay of this set; here they are far more common.
SMILES,GPR151 ag,FBW7 activator,MITF inh,TEAD-YAP inh
Oc1c(C(c2cccs2)N2CCN(c3ccccc3)CC2)ccc2cccnc12 (stereo not given),0,0,18,87*
Cn1nc(CC(=O)Nc2ccccc2Br)c2ccccc2c1=O,-1,0,-4,25
N#C/C(=C\c1cccc([N+](=O)[O-])c1)C(=O)Nc1ccccc1I,1,0,-9,-13
Cn1c(-c2cccc([N+](=O)[O-])c2)cnc1NCc1cccc(O)c1,0,0,39,-10
Cc1ccc(OCC(=O)c2ccc(O)cc2O)cc1,-7,0,2,-4
NS(=O)(=O)c1ccc(Nc2nccc(-c3cccc(Nc4ccccc4)c3)n2)cc1,3,0,1,54*
Cn1c(-c2cccc([N+](=O)[O-])c2)n[nH]c1=S,0,0,1,3
COc1cc([N+](=O)[O-])cc(/C=N/NC(=O)c2ccccc2O)c1O,0,0,79*,-13
CC(=O)Nc1ccc(Nc2nc(Nc3ccncn3)nc3c2ncn3-c2ccccc2)cc1,2,5.1*,5,14
CC(C)n1cnc2c(NC3CCN(Cc4ccccc4)CC3)nc(Cl)nc21,1,0,-2,47*
CC(=O)NCCNCc1c(C(=O)N2CCc3ccccc3C2)nc2ccc(Cl)cn12,1,0,-4,-5
COc1ccc(CCNc2cc(-c3c(C)nn(C)c3C)nc(N)n2)cc1,1,0,-5,50*
COc1ccc(C2=NN(c3nc(-c4cccc(N5C(=O)c6ccccc6C5=O)c4)cs3)C(c3ccco3)C2)cc1 (stereo not given),-1,0,0,3
Cc1ccc(-c2nnc3sc(C4=Cc5ccccc5OC=C4)nn23)cc1,0,0,11,-9
CC(=O)Nc1cc(C)nn1-c1nc2ccccc2[nH]1,2,0,5,16
Cc1nnc2n1CCN(C(=O)/C(F)=C/c1ccccc1)CC2,0,1.9*,-4,-5
CNC(=O)c1ccccc1Nc1cc(Nc2ccc(C(=O)N(C)C)cn2)ncc1C(F)(F)F,-1,0,-4,84*
O=C(O)C1CCCN(c2nn3cc(-c4ccc(F)cc4)nc3s2)C1 (stereo not given),-13,0,-5,85*
O=C(c1cccc(Nc2nccc(-c3ccc4nc(C5CC5)[nH]c(=O)c4c3)n2)c1)N1CCCC1,-3,1,21,-21
Cc1cnc(Nc2ccncc2)nc1Nc1ccc(N2CCOCC2)cc1,-1,0,-4,40*
O=C(NCCc1ccc(F)cc1)c1ccc([N+](=O)[O-])cc1,0,0,14,-62
CCOc1ccc(CN2CCN(Cc3cnc(-c4ccccc4)s3)CC2CCO)cc1 (stereo not given),-1,0,16,12
COc1cccc(NC(=O)Cn2c(C)cc(=O)c3ccccc32)c1,0,0,13,54*
O=C(Nc1ccc(Cc2ccncc2)cc1)c1ccc([N+](=O)[O-])cc1,0,0,-7,7
Cc1ccc(CNCc2ccc(N3CCOCC3)cc2)cc1,4,0,55*,6
SMILES,GPR151 ag,FBW7 activator,MITF inh,TEAD-YAP inh
CC1(C)CCN2CCC(C)(C)c3c(O)ccc1c32,0,0,23,38*
O=C(NCc1cccnc1)/C(=C\c1cccc(Oc2ccccc2)c1)S(=O)(=O)c1ccccc1,-3,0,10,82*
Cc1ccc(NC(=O)N2CCCC2C(=O)Nc2ccccc2C)cc1 (stereo not given),0,6.3*,0,0
COc1ccc2cnn(-c3nc4ccccc4[nH]3)c(=O)c2c1OC,-4,0,-5,43*
Cc1ncn(-c2ccc(Nc3ncc4cccc(-c5ccccn5)c4n3)cc2)n1,0,0,22,42*
CC(C)n1cnc2c(NCc3cccc(C(F)(F)F)c3)nc(NCc3cccnc3)nc21,0,0,13,40*
CCC(=O)Nc1cccc(NC(=O)c2cc(Br)ccc2Cl)c1,1,0,25,0
COc1ccc(/C=C2/SC(=S)N(CCC(=O)Nc3ccc(O)cc3)C2=O)cc1,0,0,6,9
CN1CCCc2cc(CN3CCC(C4(C)NC(=O)NC4=O)CC3)ccc21 (stereo not given),1,0,-4,-13
C(=C\c1ccc2ccccc2n1)/c1cccnc1,-8,-1,-30,77*
CCOC(=O)C/C(C)=N/NC(=O)c1ccccc1[N+](=O)[O-],1,-1,4,-4
O=C(O)CC/C(=N\NC(=O)CNC(=O)c1ccc(Cl)cc1)c1ccccc1,-1,1,18,4
CCOc1cc(S(=O)(=O)NCc2ccncc2)ccc1Cl,1,0,8,52*
CC(C)[C@@H](CO)Nc1ccc2ncc(-c3cccc(Cl)c3)n2n1,0,2.0*,-2,5
Cc1ccc(N2C(=O)C(Cl)=C(Nc3cccc(O)c3)C2=O)c(C)c1,-1,1,32,36*
N#CC(C1=NS(=O)(=O)c2ccccc21)c1nc(C23CC4CC(CC(C4)C2)C3)cs1 (stereo not given),1,0,-3,62*
COCCN(C(=S)Nc1cccc(SC)c1)C(C)c1cccnc1 (stereo not given),2,0,1,-3
COc1ccc(C(=O)N/N=C/c2ccc(O)c(OC)c2)cc1,-1,0,0,-26
c1ccc2[nH]c(CNc3nc(-c4ccc(N5CCOCC5)nc4)nc4c3ncn4-c3ccsc3)nc2c1,2,23*,4,82*
CCOc1ccc(CN(CCc2ccc3c(c2)OCO3)Cc2cc(OC)c(OC)cc2OC)cc1,0,0,45,-2
Nc1ccc(N2CCCCC2)c(N)c1,-1,0,23,7
C[n+]1ccccc1/C=C/C1=C(c2ccccc2)Oc2ccccc2O1,2,0,0,83*
COc1ccc(C(=O)N2CCN(CCNC(=O)C(=O)Nc3ccccc3)CC2)cc1,-1,0,-15,-10
c1cc2ccc3ncc(-c4ccc(-c5ccn[nH]5)cc4)cc3c2cn1,0,2.0*,12,-18
CCNS(=O)(=O)c1ccc(NC(=O)Cc2ccc(Br)cc2)cc1,1,0,-3,5
FC(F)(F)c1cccc(CNc2nc(-c3ccc(N4CCOCC4)nc3)nc3nc[nH]c23)c1,1,18*,10,3
Cc1cc(C)cc(C(=O)Nc2c3c(nn2-c2ccc(F)cc2)CSC3)c1,1,0,2,18
CCCOc1ccc(/C=N/Nc2nc(C)cc(=O)[nH]2)c(O)c1,2,-1,34,86*
